According to the OligoGym collection:

target: BARX2; assay: pooled miR-30 sensor sort-seq; sequence = guide strand; details: shRNA
Also: reference of the scale not given here.

TCAATCTCTTCTGATGTGGGGA was tested. Which sensor-assay potency score (higher = more potent) did it give?
Its sensor-assay potency score (higher = more potent) is 0.111.

How did the sensor-assay potency score (higher = more potent) turn out when TGTTCCGTCTCTGACTCGCTGC was run?
The sensor-assay potency score (higher = more potent) was -0.452.

Which sensor-assay potency score (higher = more potent) does the source give for TTGACAAATACTTCTGCTTCTG here?
Its sensor-assay potency score (higher = more potent) is -0.22.

With TCCGTCTCTGACTCGCTGCTGG as the sequence, how does the sensor-assay potency score (higher = more potent) read?
Its sensor-assay potency score (higher = more potent) is -0.99.

With TTCTCTTCAGCTTCAATCTCTT as the sequence, how does the sensor-assay potency score (higher = more potent) read?
Its sensor-assay potency score (higher = more potent) is -0.0921.

Which sensor-assay potency score (higher = more potent) does the source give for TAATCGCAGGTCTCCTTGGAGA here?
The sensor-assay potency score (higher = more potent) was -1.07.

Which sensor-assay potency score (higher = more potent) does the source give for TCGTCGATCATGAAAGTCTTGT here?
The sensor-assay potency score (higher = more potent) was -0.832.

Which sensor-assay potency score (higher = more potent) does the source give for TTTAAGAACCATTTTCTTCCAT here?
The sensor-assay potency score (higher = more potent) was 0.594.

target: BAX; assay: as above; details: shRNA

How did the sensor-assay potency score (higher = more potent) turn out when TTGAGACACTCGCTCAGCTTCT was run?
Its sensor-assay potency score (higher = more potent) is -0.529.

With TTGAGCACCAGTTTGCTGGCAA as the sequence, how does the sensor-assay potency score (higher = more potent) read?
Its sensor-assay potency score (higher = more potent) is 0.213.

TACTGTCCAGTTCGTCCCCGAT was tested. Which sensor-assay potency score (higher = more potent) did it give?
Its sensor-assay potency score (higher = more potent) is -0.951.

With TCGGAAAAAGACCTCTCGGGGG as the sequence, how does the sensor-assay potency score (higher = more potent) read?
Its sensor-assay potency score (higher = more potent) is -0.669.

TTGGATCCAGCCCAACAGCCGC was tested. Which sensor-assay potency score (higher = more potent) did it give?
Its sensor-assay potency score (higher = more potent) is -1.52.

ATCAGTTCCGGCACCTTGGTGC was tested. Which sensor-assay potency score (higher = more potent) did it give?
Its sensor-assay potency score (higher = more potent) is -0.369.

With TGCGCTTGAGACACTCGCTCAG as the sequence, how does the sensor-assay potency score (higher = more potent) read?
Its sensor-assay potency score (higher = more potent) is 0.0222.

ATGCGCTTGAGACACTCGCTCA was tested. Which sensor-assay potency score (higher = more potent) did it give?
The sensor-assay potency score (higher = more potent) was -1.61.

With TTCTTGGTGGACGCATCCTGAG as the sequence, how does the sensor-assay potency score (higher = more potent) read?
The sensor-assay potency score (higher = more potent) was -1.72.

With TCATGATCTGCTCAGAGCTGGT as the sequence, how does the sensor-assay potency score (higher = more potent) read?
Its sensor-assay potency score (higher = more potent) is -1.61.

AATCATCCTCTGCAGCTCCATG was tested. Which sensor-assay potency score (higher = more potent) did it give?
The sensor-assay potency score (higher = more potent) was -1.42.

For TAGAAAAGGGCGACAACCCGGC, which sensor-assay potency score (higher = more potent) is on record?
The sensor-assay potency score (higher = more potent) was -0.132.

How did the sensor-assay potency score (higher = more potent) turn out when TCGATCCTGGATGAAACCCTGA was run?
The sensor-assay potency score (higher = more potent) was -0.785.

Which sensor-assay potency score (higher = more potent) does the source give for TAGGAGAGGAGGCCGTCCCAAC here?
Its sensor-assay potency score (higher = more potent) is -1.61.

Which sensor-assay potency score (higher = more potent) does the source give for TTCATGATCTGCTCAGAGCTGG here?
Its sensor-assay potency score (higher = more potent) is 0.0889.

Which sensor-assay potency score (higher = more potent) does the source give for AAACATGTCAGCTGCCACTCGG here?
The sensor-assay potency score (higher = more potent) was -0.504.

For AACATGTCAGCTGCCACTCGGA, which sensor-assay potency score (higher = more potent) is on record?
The sensor-assay potency score (higher = more potent) was -1.25.

For TTACTGTCCAGTTCGTCCCCGA, which sensor-assay potency score (higher = more potent) is on record?
Its sensor-assay potency score (higher = more potent) is -0.0654.

ATGATCTGCTCAGAGCTGGTGG was tested. Which sensor-assay potency score (higher = more potent) did it give?
Its sensor-assay potency score (higher = more potent) is -1.15.

With TTGCCGTCAGAAAACATGTCAG as the sequence, how does the sensor-assay potency score (higher = more potent) read?
The sensor-assay potency score (higher = more potent) was -0.725.

With TCTTGGTGGACGCATCCTGAGG as the sequence, how does the sensor-assay potency score (higher = more potent) read?
Its sensor-assay potency score (higher = more potent) is -1.92.

Which sensor-assay potency score (higher = more potent) does the source give for TGATGGTTCTGATCAGTTCCGG here?
Its sensor-assay potency score (higher = more potent) is -0.352.

target: BBC3; assay: as above; details: shRNA

Which sensor-assay potency score (higher = more potent) does the source give for TCGTACTGTGCGTTGAGGTCGT here?
The sensor-assay potency score (higher = more potent) was 0.393.

Which sensor-assay potency score (higher = more potent) does the source give for TACAGTATCTTACAGGCTGGGC here?
Its sensor-assay potency score (higher = more potent) is -0.231.

For TTGAGGTCGTCCGCCATCCGCC, which sensor-assay potency score (higher = more potent) is on record?
Its sensor-assay potency score (higher = more potent) is -1.67.

For TACAGGACCCTCCAGGGTGAGG, which sensor-assay potency score (higher = more potent) is on record?
The sensor-assay potency score (higher = more potent) was -1.57.

With TATACAGTATCTTACAGGCTGG as the sequence, how does the sensor-assay potency score (higher = more potent) read?
Its sensor-assay potency score (higher = more potent) is -0.558.

With TGCTCCGCCAGCGAGAGCGAGG as the sequence, how does the sensor-assay potency score (higher = more potent) read?
Its sensor-assay potency score (higher = more potent) is -2.06.

With TGCGTTGAGGTCGTCCGCCATC as the sequence, how does the sensor-assay potency score (higher = more potent) read?
The sensor-assay potency score (higher = more potent) was -1.7.

With TGTGCGTTGAGGTCGTCCGCCA as the sequence, how does the sensor-assay potency score (higher = more potent) read?
The sensor-assay potency score (higher = more potent) was -0.785.

With TCCGCCGCTCGTACTGTGCGTT as the sequence, how does the sensor-assay potency score (higher = more potent) read?
The sensor-assay potency score (higher = more potent) was -1.32.

For TTGTCTCCGCCGCTCGTACTGT, which sensor-assay potency score (higher = more potent) is on record?
The sensor-assay potency score (higher = more potent) was -1.
